# According to PubChem BioAssay (Tox21):
# Where “and” joins values, the source holds several entries; their conditions need not be identical. Equal entries are not always repeated. Records with an inconclusive call do not appear. Where a call stands in place of a potency, no number is given. Calls of active or inactive are those of the source. Unless noted, the call rests on the fitted dose curve; in most records, active means well fitted curve in the direction sought with a large enough effect in the repeat runs; inconclusive means weak or mixed curves; inactive means no such curve, though single readings can be large; an effect the other way counts as inactive or inconclusive.
# Experiments:
# [1] = qHTS assay to test for compound auto fluorescence at 535 nm (green) in HEK293 cells (AID 720680)
# [2] = qHTS assay to test for compound auto fluorescence at 460 nm (blue) in HEK293 cell free culture (AID 720681)
# Procedure, shortened: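 Compounds were added to cell-free DMEM with 10% FBS and fluorescence read directly. The blue channel used 405 nm excitation and 460 nm emission, with triamterene as the reference fluorophore.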
# [3] = qHTS assay to test for compound auto fluorescence at 535 nm (green) in HEK293 cell free culture (AID 720682)
# Procedure, shortened: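 Green-channel intensity (Ex/Em 485/535 nm) was recorded from compound-treated wells containing only DMEM with 10% FBS. Fluorescein provided the equivalency standard.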
# [4] = qHTS assay to test for compound auto fluorescence at 590 nm (red) in HEK293 cell free culture (AID 720683)
# Procedure, shortened: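 Cell-free wells of DMEM with 10% FBS received compound, and intrinsic fluorescence was read at excitation/emission 540/590 nm. Values expressed as equivalence to Rose Bengal sodium.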
# [5] = qHTS assay to test for compound auto fluorescence at 590 nm (red) in HepG2 cell free culture (AID 720684)
# Procedure, shortened: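 Rose Bengal sodium served as the reference for red signal. Test compounds were dispensed into serum-containing MEM (10% FBS) without cells, and plates were read at 540/590 nm.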
# [6] = qHTS assay to test for compound auto fluorescence at 460 nm (blue) in HepG2 cell free culture (AID 720685)
# Procedure, shortened: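 Cell-free plates of MEM plus 10% FBS received 23 nL compound or DMSO vehicle; blue-channel (405/460 nm) intensity scored against triamterene as reference fluorophore.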
# [7] = qHTS assay to test for compound auto fluorescence at 535 nm (green) in HepG2 cell free culture (AID 720686)
# [8] = qHTS assay to test for compound auto fluorescence at 460 nm (blue) in HepG2 cells (AID 720687)
# Procedure, shortened: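 HepG2 cells in MEM with 10% FBS, attached overnight at 37 C, were exposed to compound or DMSO for 1 hr at 37 C, 5% CO2. Blue fluorescence was read at 405/460 nm, with triamterene as reference fluorophore.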
# [9] = qHTS assay for identifying genotoxic compounds that show differential cytotoxicity against isogenic chicken DT40 cell lines with known DNA damage response pathways - wild type cell line (AID 743012); further: nearly all actives have a fitted effect of over 60% in size; further: potency means the concentration at half of the fitted maximal effect
# Procedure, shortened: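 CellTiter-Glo luminescence readout of viability in wild type DT40 cells after 40 h compound exposure at 37 C/5% CO2; 300 cells/well; reagent incubated 30 min at room temperature before reading.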
# [10] = qHTS assay for identifying genotoxic compounds that show differential cytotoxicity against isogenic chicken DT40 cell lines with known DNA damage response pathways - Rev3 mutant cell line (AID 743014); further: nearly all actives have a fitted effect of over 55% in size; further: potency means the concentration at half of the fitted maximal effect
# [11] = qHTS assay for identifying genotoxic compounds that show differential cytotoxicity against isogenic chicken DT40 cell lines with known DNA damage response pathways - Rad54/Ku70 mutant cell line (AID 743015); further: nearly all actives have a fitted effect of over 60% in size; further: potency means the concentration at half of the fitted maximal effect
# [12] = qHTS assay to identify small molecule antagonists of the thyroid receptor (TR) signaling pathway - cell viability counter screen (AID 743064); further: nearly all actives have a fitted effect of over 50% in size; further: potency means the concentration at half of the fitted maximal effect
# Procedure, shortened: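 In rat pituitary GH3.TRE-Luc reporter cells co-exposed to compound and 1 nM T3 for 23.5 h, cytotoxicity was assessed with CellTiter-Fluor in the same wells, read by fluorescence.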
# [13] = qHTS assay to identify small molecule antagonists of the glucocorticoid receptor (GR) signaling pathway - cell viability counter screen (AID 720693); further: nearly all actives have a fitted effect of over 55% in size; further: potency means the concentration at half of the fitted maximal effect
# [14] = qHTS assay to identify small molecule antagonists of the androgen receptor (AR) signaling pathway - cell viability counter screen (AID 743033; further: nearly all actives have a fitted effect of over 45% in size; further: potency means the concentration at half of the fitted maximal effect)
# [15] = qHTS assay to identify small molecule antagonists of the androgen receptor (AR) signaling pathway using the MDA cell line - cell viability counter screen (AID 743041; further: nearly all actives have a fitted effect of over 45% in size; further: potency means the concentration at half of the fitted maximal effect)
# Procedure, shortened: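 Cytotoxicity counter screen: MDA-kb2 AR-luc cells, compound + R1881, 16 h, 37C, 0% CO2; CellTiter-Fluor added at 15.5 h, fluorescence read after 30 min.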
# [16] = biological target: Androgen receptor (Homo sapiens) (UniProt P10275); experiment: qHTS assay to identify small molecule antagonists of the androgen receptor (AR) signaling pathway (AID 743035; active means well fitted inhibition curve with a large enough effect in the signal ratio in the repeat runs, not every such curve was filed as active; the % refers to the signal ratio; further: potency means the concentration at half of the fitted maximal effect)
# Procedure, shortened: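 AR-bla HEK293 reporter cells; 4 h settle at 37C/5% CO2; compound + R1881 agonist, 16 h at 37C; LiveBLAzer B/G FRET substrate 2 h RT; fluorescence intensity read. qHTS format.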
# [17] = biological target: Androgen receptor (Homo sapiens) (UniProt P10275); experiment: qHTS assay to identify small molecule antagonists of the androgen receptor (AR) signaling pathway using the MDA cell line (AID 743042; further: nearly all actives have a fitted effect of over 55% in size; further: potency means the concentration at half of the fitted maximal effect)
# Procedure, shortened: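 MDA-kb2 breast carcinoma cells carrying MMTV-luciferase (AR/GR responsive) were co-treated with compounds and the agonist R1881 for 16 h at 37C. Inhibition read as ONE-Glo luminescence; CellTiter-Fluor fluorescence measured in parallel for cytotoxicity.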
# [18] = biological target: Androgen receptor (Homo sapiens) (UniProt P10275); experiment: qHTS assay to identify small molecule agonists of the androgen receptor (AR) signaling pathway using the MDA cell line (AID 743040; further: nearly all actives have a fitted effect of over 20% in size)
# Procedure, shortened: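 Luciferase read-out, ONE-Glo, 30 min RT. Cells: MDA-kb2 AR-luc, MMTV promoter with AR and GR response elements. Compound exposure 16 h, 37C, 0% CO2, after 5 h pre-incubation. qHTS agonist mode.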
# Sequence of Androgen receptor (Homo sapiens) (P10275 whole entry, looked up): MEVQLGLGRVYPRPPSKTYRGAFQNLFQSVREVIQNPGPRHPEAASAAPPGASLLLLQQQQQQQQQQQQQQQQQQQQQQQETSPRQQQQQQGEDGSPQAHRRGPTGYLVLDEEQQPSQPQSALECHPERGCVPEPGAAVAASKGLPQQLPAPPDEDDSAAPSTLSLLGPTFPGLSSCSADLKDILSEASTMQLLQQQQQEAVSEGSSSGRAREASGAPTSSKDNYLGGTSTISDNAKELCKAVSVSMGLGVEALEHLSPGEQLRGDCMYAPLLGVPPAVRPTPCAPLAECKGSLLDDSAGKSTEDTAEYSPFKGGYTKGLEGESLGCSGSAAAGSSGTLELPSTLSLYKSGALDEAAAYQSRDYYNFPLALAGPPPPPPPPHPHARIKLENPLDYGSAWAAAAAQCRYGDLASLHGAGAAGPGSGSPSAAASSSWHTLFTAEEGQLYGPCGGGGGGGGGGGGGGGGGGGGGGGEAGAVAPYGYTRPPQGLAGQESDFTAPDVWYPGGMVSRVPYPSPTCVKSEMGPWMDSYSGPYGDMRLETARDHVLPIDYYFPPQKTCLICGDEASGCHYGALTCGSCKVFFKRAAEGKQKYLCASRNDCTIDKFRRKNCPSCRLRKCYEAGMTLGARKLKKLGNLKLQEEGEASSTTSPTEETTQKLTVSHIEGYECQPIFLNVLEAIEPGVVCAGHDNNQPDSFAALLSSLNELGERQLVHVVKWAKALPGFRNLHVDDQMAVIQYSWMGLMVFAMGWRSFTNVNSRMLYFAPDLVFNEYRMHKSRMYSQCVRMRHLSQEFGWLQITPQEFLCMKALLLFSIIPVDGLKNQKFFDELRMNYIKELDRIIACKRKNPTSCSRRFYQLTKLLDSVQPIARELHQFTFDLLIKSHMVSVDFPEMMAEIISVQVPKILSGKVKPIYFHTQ
Compound,Potency [1],Potency [2],Potency [3],Potency [4],Potency [5],Potency [6],Potency [7],Potency [8],Potency [9],Potency [10],Potency [11],Potency [12],Potency [13],Potency [14],Potency [15],Potency [16],Potency [17],Potency [18]
C=CC(=O)OCC(O)COc1ccccc1 (stereo not given),inactive,inactive,inactive,inactive,inactive,inactive,inactive,inactive,24.3 µM (active),27.3 µM (active),30.6 µM (active),54.5 µM (active),–,–,–,–,–,–
CSc1ccc2c(c1)N(CCC1CCCCN1C)c1ccccc1S2 (stereo not given),inactive,inactive,inactive,inactive,inactive,inactive,inactive,inactive,–,6.68 µM (active) and 17.2 µM (active),9.44 µM (active) and 19.3 µM (active),7.5 µM (active) and 8.6 µM (active),54.7 µM (active),23.9 µM (active) and 21.8 µM (active),inactive,–,–,–
COC(=O)C1=C(C)NC(C)=C(C(=O)OCCCN2CCC(c3ccccc3)(c3ccccc3)CC2)C1c1cccc([N+](=O)[O-])c1 (stereo not given),inactive,inactive,inactive,inactive,inactive,inactive,inactive,inactive,4.73 µM (active),6.68 µM (active),6.68 µM (active),11.9 µM (active),–,21.3 µM (active),–,16.9 µM (active),–,–
CCN(CC)CCOc1ccc(C(O)(Cc2ccc(Cl)cc2)c2ccc(C)cc2)cc1 (stereo not given),inactive,inactive,inactive,inactive,inactive,inactive,inactive,inactive,2.11 µM (active),2.11 µM (active),2.98 µM (active),7.5 µM (active),–,16.9 µM (active),–,–,–,–
CC(NCCC(c1ccccc1)c1ccccc1)c1ccccc1 (stereo not given),inactive,inactive,inactive,inactive,inactive,inactive,inactive,inactive,2.98 µM (active),4.22 µM (active),5.31 µM (active),9.44 µM (active),–,21.3 µM (active),23.7 µM (active),21.3 µM (active),23.7 µM (active),–
O=C1C=CC(=O)N1c1ccccc1,inactive,inactive,inactive,inactive,inactive,inactive,inactive,inactive,–,1.22 µM (active),1.37 µM (active),4.86 µM (active),–,12.3 µM (active),48.6 µM (active),–,27.3 µM (active),inactive
c1ccc(Sc2ccccc2)cc1,inactive,inactive,inactive,inactive,inactive,inactive,inactive,inactive,–,68.6 µM (active),–,inactive,inactive,–,inactive,inactive,inactive,–
CCCCCCC(C)OC(=O)COc1nc(F)c(Cl)c(N)c1Cl (stereo not given),inactive,inactive,inactive,inactive,inactive,inactive,inactive,inactive,43.3 µM (active),38.6 µM (active),38.6 µM (active),–,–,inactive,–,–,–,–
CC(C(O)c1ccccc1)N(C)CCOC(c1ccccc1)c1ccccc1 (stereo not given),inactive,inactive,inactive,inactive,inactive,inactive,inactive,inactive,–,8.41 µM (active),9.44 µM (active),11.9 µM (active),inactive,–,26.6 µM (active),–,–,–
CCCCCCCCCCCCOC(=O)c1cc(O)c(O)c(O)c1,inactive,inactive,inactive,inactive,inactive,inactive,inactive,inactive,–,384 nM (active) and 273 nM (active),342 nM (active) and 217 nM (active),3.05 µM (active) and 2.43 µM (active),27.4 µM (active) and 34.7 µM (active),54.9 µM (active),54.5 µM (active),–,–,–
N[C@@H](CSSC[C@H](N)C(=O)O)C(=O)O,inactive,inactive,inactive,inactive,inactive,inactive,inactive,inactive,inactive,inactive,inactive,inactive,–,inactive,inactive,inactive,–,–
O=C1NCN(c2ccccc2)C12CCN(CCCC(c1ccc(F)cc1)c1ccc(F)cc1)CC2,inactive,inactive,inactive,inactive,inactive,inactive,inactive,inactive,–,10.6 µM (active),9.44 µM (active),3.35 µM (active),–,inactive,29.8 µM (active),–,–,–
C=CC(=O)OCCC#N,inactive,inactive,inactive,inactive,inactive,inactive,inactive,inactive,–,inactive,–,–,inactive,inactive,inactive,inactive,inactive,–
CCOC(=O)C1=C(C)NC(C)=C(C(=O)OCC)C1c1ccccc1/C=C/C(=O)OC(C)(C)C,inactive,inactive,inactive,inactive,inactive,inactive,inactive,inactive,2.66 µM (active),3.76 µM (active),5.96 µM (active),13.3 µM (active),–,inactive,inactive,–,–,–
Cc1ccc(N)cc1O,inactive,inactive,inactive,inactive,inactive,inactive,inactive,inactive,30.6 µM (active),56.1 µM (active),52 µM (active),–,–,inactive,–,–,–,–
